# Source: publication PMC11006913
# Where a chain is given by its changes, count along the chain named.
# Tests used:
# Experiment in all cases: PBM; 200 nM protein, PBS
# Conditions in all cases: dsDNA, one strand shown
# HESX1 [1] = target: HESX1 (Homo sapiens, UniProt Q9UBX0 95-180, R165K)
# HESX1 [2] = target: HESX1 (Homo sapiens, UniProt Q9UBX0 95-180)
# HESX1 [3] = target: HESX1 (Homo sapiens, UniProt Q9UBX0 95-180, R109Q)
# HESX1 [4] = target: HESX1 (Homo sapiens, UniProt Q9UBX0 95-180, F115L)
# Sequence of HESX1 (Homo sapiens, UniProt Q9UBX0 95-180, F115L) (Q9UBX0 95-180 F115L): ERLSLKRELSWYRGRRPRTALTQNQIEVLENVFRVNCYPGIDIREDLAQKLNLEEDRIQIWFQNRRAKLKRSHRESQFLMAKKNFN
# VAX1 [5] = target: VAX1 (Homo sapiens, UniProt Q5SQQ9 86-172)
# Sequence of VAX1 (Homo sapiens, UniProt Q5SQQ9 86-172) (Q5SQQ9 86-172): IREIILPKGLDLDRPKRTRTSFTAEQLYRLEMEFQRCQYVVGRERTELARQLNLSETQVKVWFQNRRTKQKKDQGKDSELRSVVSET
# VAX1 [6] = target: VAX1 (Homo sapiens, UniProt Q5SQQ9 86-172, T142I)
# Sequence of VAX1 (Homo sapiens, UniProt Q5SQQ9 86-172, T142I) (Q5SQQ9 86-172 T142I): as the sequence (Q5SQQ9 86-172) above, with T57I counted along it
# VAX1 [7] = target: VAX1 (Homo sapiens, UniProt Q5SQQ9 86-172, K157R)
# Sequence of VAX1 (Homo sapiens, UniProt Q5SQQ9 86-172, K157R) (Q5SQQ9 86-172 K157R): as the sequence (Q5SQQ9 86-172) above, with K72R counted along it
# HESX1 [8] = target: HESX1 (Homo sapiens, UniProt Q9UBX0 95-180, P111T)
# Sequence of HESX1 (Homo sapiens, UniProt Q9UBX0 95-180, P111T) (Q9UBX0 95-180 P111T): as the sequence (Q9UBX0 95-180 F115L) above, with P17T, L21F counted along it
# HOXB4 [9] = target: HOXB4 (Homo sapiens, UniProt P17483 148-234)
# Sequence of HOXB4 (Homo sapiens, UniProt P17483 148-234) (P17483 148-234): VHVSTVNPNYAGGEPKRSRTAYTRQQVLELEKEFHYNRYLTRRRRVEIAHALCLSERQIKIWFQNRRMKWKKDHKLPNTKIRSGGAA
# HOXB4 [10] = target: HOXB4 (Homo sapiens, UniProt P17483 148-234, V174I)
# Sequence of HOXB4 (Homo sapiens, UniProt P17483 148-234, V174I) (P17483 148-234 V174I): as the sequence (P17483 148-234) above, with V27I counted along it
# VENTX [11] = target: T1, VENTX (Homo sapiens, UniProt O95231 78-163, R121Q)
# T1 sequence: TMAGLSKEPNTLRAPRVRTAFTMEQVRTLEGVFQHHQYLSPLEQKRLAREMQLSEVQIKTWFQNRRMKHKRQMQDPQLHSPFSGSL
# VENTX [12] = target: T2, VENTX (Homo sapiens, UniProt O95231 78-163, Y115F)
# T2 sequence: T1 sequence with Y38F, Q44R
# HOXA2 [13] = target: HOXA2 (Homo sapiens, UniProt O43364 129-215, R185T)
# Sequence of HOXA2 (Homo sapiens, UniProt O43364 129-215, R185T) (O43364 129-215 R185T): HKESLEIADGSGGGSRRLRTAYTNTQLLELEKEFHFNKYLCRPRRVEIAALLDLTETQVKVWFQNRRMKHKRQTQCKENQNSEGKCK
# HOXA2 [14] = target: HOXA2 (Homo sapiens, UniProt O43364 129-215, R185K)
# Sequence of HOXA2 (Homo sapiens, UniProt O43364 129-215, R185K) (O43364 129-215 R185K): as the sequence (O43364 129-215 R185T) above, with T57K counted along it
# HOXA2 [15] = target: HOXA2 (Homo sapiens, UniProt O43364 129-215, Y150S)
# Sequence of HOXA2 (Homo sapiens, UniProt O43364 129-215, Y150S) (O43364 129-215 Y150S): as the sequence (O43364 129-215 R185T) above, with Y22S, T57R counted along it
# HOXA2 [16] = target: HOXA2 (Homo sapiens, UniProt O43364 129-215)
# Sequence of HOXA2 (Homo sapiens, UniProt O43364 129-215) (O43364 129-215): as the sequence (O43364 129-215 R185T) above, with T57R counted along it
# HOXA4 [17] = target: HOXA4 (Homo sapiens, UniProt Q00056 201-287, W262R)
# Sequence of HOXA4 (Homo sapiens, UniProt Q00056 201-287, W262R) (Q00056 201-287 W262R): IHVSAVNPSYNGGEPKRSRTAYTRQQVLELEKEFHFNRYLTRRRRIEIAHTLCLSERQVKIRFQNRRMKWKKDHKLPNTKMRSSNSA
# HOXA4 [18] = target: HOXA4 (Homo sapiens, UniProt Q00056 201-287, R217L)
# Sequence of HOXA4 (Homo sapiens, UniProt Q00056 201-287, R217L) (Q00056 201-287 R217L): as the sequence (Q00056 201-287 W262R) above, with R17L, R62W counted along it
# HOXA4 [19] = target: HOXA4 (Homo sapiens, UniProt Q00056 201-287)
# Sequence of HOXA4 (Homo sapiens, UniProt Q00056 201-287) (Q00056 201-287): as the sequence (Q00056 201-287 W262R) above, with R62W counted along it
# HOXA4 [20] = target: HOXA4 (Homo sapiens, UniProt Q00056 201-287, W262F)
# Sequence of HOXA4 (Homo sapiens, UniProt Q00056 201-287, W262F) (Q00056 201-287 W262F): as the sequence (Q00056 201-287 W262R) above, with R62F counted along it
# Sequence of HESX1 (Homo sapiens, UniProt Q9UBX0 95-180, R165K) (Q9UBX0 95-180 R165K): as the sequence (Q9UBX0 95-180 F115L) above, with L21F, R71K counted along it
# Sequence of HESX1 (Homo sapiens, UniProt Q9UBX0 95-180) (Q9UBX0 95-180): as the sequence (Q9UBX0 95-180 F115L) above, with L21F counted along it
# Sequence of HESX1 (Homo sapiens, UniProt Q9UBX0 95-180, R109Q) (Q9UBX0 95-180 R109Q): as the sequence (Q9UBX0 95-180 F115L) above, with R15Q, L21F counted along it
sequence,measurement,setting,value
CAAATGGG,binding signal,HESX1 [1],"7.28 upbm affinity estimate (log intensity, higher = more binding, comparable within an allelic series)"
same,binding signal,HESX1 [2],"7.38 upbm affinity estimate (log intensity, higher = more binding, comparable within an allelic series)"
same,binding signal,HESX1 [3],"6.88 upbm affinity estimate (log intensity, higher = more binding, comparable within an allelic series)"
same,binding signal,HESX1 [4],"6.73 upbm affinity estimate (log intensity, higher = more binding, comparable within an allelic series)"
CATAATAC,binding signal,HESX1 [1],"7.93 upbm affinity estimate (log intensity, higher = more binding, comparable within an allelic series)"
same,binding signal,HESX1 [2],"8.07 upbm affinity estimate (log intensity, higher = more binding, comparable within an allelic series)"
same,binding signal,VAX1 [5],"10.4 upbm affinity estimate (log intensity, higher = more binding, comparable within an allelic series)"
same,binding signal,VAX1 [6],"10 upbm affinity estimate (log intensity, higher = more binding, comparable within an allelic series)"
same,binding signal,VAX1 [7],"10.1 upbm affinity estimate (log intensity, higher = more binding, comparable within an allelic series)"
AACCTATT,binding signal,HESX1 [1],"8.08 upbm affinity estimate (log intensity, higher = more binding, comparable within an allelic series)"
same,binding signal,HESX1 [2],"8.17 upbm affinity estimate (log intensity, higher = more binding, comparable within an allelic series)"
same,binding signal,HESX1 [8],"7.48 upbm affinity estimate (log intensity, higher = more binding, comparable within an allelic series)"
CGAGGGTC,binding signal,HOXB4 [9],"7.67 upbm affinity estimate (log intensity, higher = more binding, comparable within an allelic series)"
same,binding signal,HOXB4 [10],"7.5 upbm affinity estimate (log intensity, higher = more binding, comparable within an allelic series)"
same,binding signal,VAX1 [5],"6.87 upbm affinity estimate (log intensity, higher = more binding, comparable within an allelic series)"
same,binding signal,VAX1 [6],"7 upbm affinity estimate (log intensity, higher = more binding, comparable within an allelic series)"
same,binding signal,VAX1 [7],"7.08 upbm affinity estimate (log intensity, higher = more binding, comparable within an allelic series)"
CAGGGGGC,binding signal,HOXB4 [9],"7.45 upbm affinity estimate (log intensity, higher = more binding, comparable within an allelic series)"
same,binding signal,VENTX [11],"7.88 upbm affinity estimate (log intensity, higher = more binding, comparable within an allelic series)"
same,binding signal,VENTX [12],"7.91 upbm affinity estimate (log intensity, higher = more binding, comparable within an allelic series)"
same,binding signal,HOXA2 [13],"7.09 upbm affinity estimate (log intensity, higher = more binding, comparable within an allelic series)"
same,binding signal,HOXB4 [10],"7.54 upbm affinity estimate (log intensity, higher = more binding, comparable within an allelic series)"
same,binding signal,HOXA2 [14],"10.1 upbm affinity estimate (log intensity, higher = more binding, comparable within an allelic series)"
same,binding signal,HOXA2 [15],"10.3 upbm affinity estimate (log intensity, higher = more binding, comparable within an allelic series)"
same,binding signal,HOXA2 [16],"7.35 upbm affinity estimate (log intensity, higher = more binding, comparable within an allelic series)"
CATTAATG,binding signal,HOXB4 [9],"13.4 upbm affinity estimate (log intensity, higher = more binding, comparable within an allelic series)"
same,binding signal,VENTX [11],"11.8 upbm affinity estimate (log intensity, higher = more binding, comparable within an allelic series)"
same,binding signal,HOXA4 [17],"10.7 upbm affinity estimate (log intensity, higher = more binding, comparable within an allelic series)"
same,binding signal,VENTX [12],"11.8 upbm affinity estimate (log intensity, higher = more binding, comparable within an allelic series)"
same,binding signal,HOXA2 [13],"12.6 upbm affinity estimate (log intensity, higher = more binding, comparable within an allelic series)"
same,binding signal,HOXA4 [18],"12.3 upbm affinity estimate (log intensity, higher = more binding, comparable within an allelic series)"
same,binding signal,HOXB4 [10],"14 upbm affinity estimate (log intensity, higher = more binding, comparable within an allelic series)"
same,binding signal,HOXA2 [14],"13.4 upbm affinity estimate (log intensity, higher = more binding, comparable within an allelic series)"
same,binding signal,HOXA4 [19],"14.2 upbm affinity estimate (log intensity, higher = more binding, comparable within an allelic series)"
same,binding signal,VAX1 [5],"12.7 upbm affinity estimate (log intensity, higher = more binding, comparable within an allelic series)"
same,binding signal,VAX1 [6],"12.5 upbm affinity estimate (log intensity, higher = more binding, comparable within an allelic series)"
same,binding signal,HOXA2 [15],"11.1 upbm affinity estimate (log intensity, higher = more binding, comparable within an allelic series)"
same,binding signal,HOXA4 [20],"11.7 upbm affinity estimate (log intensity, higher = more binding, comparable within an allelic series)"
same,binding signal,HOXA2 [16],"12.3 upbm affinity estimate (log intensity, higher = more binding, comparable within an allelic series)"
same,binding signal,VAX1 [7],"12.8 upbm affinity estimate (log intensity, higher = more binding, comparable within an allelic series)"
GCCCAGAC,binding signal,HOXB4 [9],"7.49 upbm affinity estimate (log intensity, higher = more binding, comparable within an allelic series)"
same,binding signal,HOXB4 [10],"7.68 upbm affinity estimate (log intensity, higher = more binding, comparable within an allelic series)"
CGGGAGAG,binding signal,HOXB4 [9],"7.57 upbm affinity estimate (log intensity, higher = more binding, comparable within an allelic series)"
same,binding signal,HOXB4 [10],"7.66 upbm affinity estimate (log intensity, higher = more binding, comparable within an allelic series)"
ATTAATGG,binding signal,HOXB4 [9],"13.4 upbm affinity estimate (log intensity, higher = more binding, comparable within an allelic series)"
same,binding signal,VENTX [11],"12.2 upbm affinity estimate (log intensity, higher = more binding, comparable within an allelic series)"
same,binding signal,HOXA4 [17],"10.7 upbm affinity estimate (log intensity, higher = more binding, comparable within an allelic series)"
same,binding signal,VENTX [12],"11.8 upbm affinity estimate (log intensity, higher = more binding, comparable within an allelic series)"
same,binding signal,HOXA2 [13],"12.6 upbm affinity estimate (log intensity, higher = more binding, comparable within an allelic series)"
same,binding signal,HOXA4 [18],"12.2 upbm affinity estimate (log intensity, higher = more binding, comparable within an allelic series)"
same,binding signal,HOXB4 [10],"14.1 upbm affinity estimate (log intensity, higher = more binding, comparable within an allelic series)"
same,binding signal,HOXA2 [14],"13.4 upbm affinity estimate (log intensity, higher = more binding, comparable within an allelic series)"
same,binding signal,HOXA4 [19],"13.9 upbm affinity estimate (log intensity, higher = more binding, comparable within an allelic series)"
same,binding signal,VAX1 [5],"13 upbm affinity estimate (log intensity, higher = more binding, comparable within an allelic series)"
same,binding signal,VAX1 [6],"12.6 upbm affinity estimate (log intensity, higher = more binding, comparable within an allelic series)"
same,binding signal,HOXA2 [15],"11.1 upbm affinity estimate (log intensity, higher = more binding, comparable within an allelic series)"
same,binding signal,HOXA4 [20],"11.6 upbm affinity estimate (log intensity, higher = more binding, comparable within an allelic series)"
same,binding signal,HOXA2 [16],"12.3 upbm affinity estimate (log intensity, higher = more binding, comparable within an allelic series)"
same,binding signal,VAX1 [7],"12.5 upbm affinity estimate (log intensity, higher = more binding, comparable within an allelic series)"
CGGCGAGC,binding signal,HOXB4 [9],"7.79 upbm affinity estimate (log intensity, higher = more binding, comparable within an allelic series)"
same,binding signal,HOXB4 [10],"7.74 upbm affinity estimate (log intensity, higher = more binding, comparable within an allelic series)"
GACTGGCC,binding signal,HOXB4 [9],"7.7 upbm affinity estimate (log intensity, higher = more binding, comparable within an allelic series)"
same,binding signal,HOXB4 [10],"7.58 upbm affinity estimate (log intensity, higher = more binding, comparable within an allelic series)"
ATTGAACC,binding signal,HESX1 [1],"7.56 upbm affinity estimate (log intensity, higher = more binding, comparable within an allelic series)"
same,binding signal,HESX1 [2],"7.77 upbm affinity estimate (log intensity, higher = more binding, comparable within an allelic series)"
same,binding signal,HESX1 [8],"7.33 upbm affinity estimate (log intensity, higher = more binding, comparable within an allelic series)"
AACAATAC,binding signal,HESX1 [1],"7.27 upbm affinity estimate (log intensity, higher = more binding, comparable within an allelic series)"
same,binding signal,HESX1 [2],"7.3 upbm affinity estimate (log intensity, higher = more binding, comparable within an allelic series)"
same,binding signal,HESX1 [8],"7.19 upbm affinity estimate (log intensity, higher = more binding, comparable within an allelic series)"
CATTAGGG,binding signal,HESX1 [1],"8.41 upbm affinity estimate (log intensity, higher = more binding, comparable within an allelic series)"
same,binding signal,HESX1 [2],"8.4 upbm affinity estimate (log intensity, higher = more binding, comparable within an allelic series)"
same,binding signal,HESX1 [4],"6.71 upbm affinity estimate (log intensity, higher = more binding, comparable within an allelic series)"
AATCATTA,binding signal,HOXB4 [9],"13.2 upbm affinity estimate (log intensity, higher = more binding, comparable within an allelic series)"
same,binding signal,HOXA4 [17],"10.7 upbm affinity estimate (log intensity, higher = more binding, comparable within an allelic series)"
same,binding signal,HOXA2 [13],"12.4 upbm affinity estimate (log intensity, higher = more binding, comparable within an allelic series)"
same,binding signal,HOXA4 [18],"12.3 upbm affinity estimate (log intensity, higher = more binding, comparable within an allelic series)"
same,binding signal,HOXB4 [10],"13.8 upbm affinity estimate (log intensity, higher = more binding, comparable within an allelic series)"
same,binding signal,HOXA2 [14],"13.2 upbm affinity estimate (log intensity, higher = more binding, comparable within an allelic series)"
same,binding signal,HOXA4 [19],"13.9 upbm affinity estimate (log intensity, higher = more binding, comparable within an allelic series)"
same,binding signal,VAX1 [5],"12.7 upbm affinity estimate (log intensity, higher = more binding, comparable within an allelic series)"
same,binding signal,VAX1 [6],"12.6 upbm affinity estimate (log intensity, higher = more binding, comparable within an allelic series)"
same,binding signal,HOXA2 [15],"10.8 upbm affinity estimate (log intensity, higher = more binding, comparable within an allelic series)"
same,binding signal,HOXA4 [20],"11.6 upbm affinity estimate (log intensity, higher = more binding, comparable within an allelic series)"
same,binding signal,HOXA2 [16],"12.1 upbm affinity estimate (log intensity, higher = more binding, comparable within an allelic series)"
same,binding signal,VAX1 [7],"12.4 upbm affinity estimate (log intensity, higher = more binding, comparable within an allelic series)"
TAAATTAA,binding signal,HOXB4 [9],"12.9 upbm affinity estimate (log intensity, higher = more binding, comparable within an allelic series)"
same,binding signal,HOXB4 [10],"13.6 upbm affinity estimate (log intensity, higher = more binding, comparable within an allelic series)"
same,binding signal,VAX1 [5],"12.6 upbm affinity estimate (log intensity, higher = more binding, comparable within an allelic series)"
same,binding signal,HESX1 [8],"10.1 upbm affinity estimate (log intensity, higher = more binding, comparable within an allelic series)"
same,binding signal,VAX1 [6],"12.4 upbm affinity estimate (log intensity, higher = more binding, comparable within an allelic series)"
same,binding signal,VAX1 [7],"12.4 upbm affinity estimate (log intensity, higher = more binding, comparable within an allelic series)"
